This is a sample that favours compounds with a hit; in the whole collection about 21% have one here.
AMA1 RON2 block: AMA1-RON2 (P. falciparum) interaction inhibition. Potency, µM (doses to about 58.2 µM), hits mostly inhibitors. actives 0.2% (n = 360,000). AlphaScreen AMA1-biotinylated RON2 peptide binding; further: nearly all actives have a fitted effect of over 45% in size
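AMA1 (3D7) with his tag at 25 nM final met compounds first, then biotinylated RON2 peptide at 25 nM; detection used donor plus acceptor beads, 10 µg/mL apiece, read by AlphaScreen after 30 min at room temperature.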
HCV inhibitor: inhibitors of hepatitis C virus infection | actives 3.4% (n = 340,000) | Huh7.5.1 HCVcc-Cre infection, luciferase reporter, 44 h | Potency, µM (titrated, usually from 41.8 µM), most hits filed as inhibitors
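HCVcc-Cre virus at an moi near 0.5 was added right after compound to cells cultured 4 h from seeding (1,000 cells/well). Luciferase activity was determined 44 h later, 15 min after substrate addition at RT.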
Shiga toxin inh: Shiga toxin inhibition; AID 2315; inhibition, % at 38.7 µM; Vero cells, Shiga toxin protein synthesis inhibition reporter; actives 9.2% (n = 290,000); in the data active means inhibition mostly above about 28%, no sharp cut-off; inactive means mostly below about 43%
Pf growth 48h: inhibits P. falciparum growth in the first generation, 48 h | P. falciparum luciferase growth in erythrocytes, 48 h | Potency, µM (highest dose often 28.7 µM), most hits filed as inhibitors | actives 5.9% (n = 310,000) | AID 504832
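Cell-based growth assay: transgenic P. falciparum expressing firefly luciferase, cultured in red cells within RPMI 1640 containing 0.5% w/v Albumax, 24 mM bicarbonate and gentamycin. A drop in luciferase activity indicates inhibition.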
CHX counter: affects cycloheximide protein synthesis inhibition readout, counter-screen; cell reporter, cycloheximide protein synthesis inhibition counterscreen; max response, %; actives 12% (n = 300,000); AID 2314; in the data active means max response mostly above about 13%, no sharp cut-off; inactive means mostly below about 14%; further: read at 38.3 µM for the half of the compounds with a filed dose
Pf growth 96h: P. falciparum growth inhibition at 96 hours. P. falciparum luciferase reporter growth, 96 h. Potency, µM (doses to about 28.7 µM), hits mostly inhibitors. actives 6.9% (n = 320,000)
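Delayed-death screen, second-generation endpoint: infected erythrocytes, 2% hematocrit, 0.05% parasitemia final; 96 hours at 37 C, 5% CO2; luciferase detection reagent; luminescence decrease equals reduced growth.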
Of the large screens only hits and unclear results are named; the others gave an inactive call. Unless noted, the call rests on the fitted dose curve; in most records, active means well fitted curve in the direction sought with a large enough effect; inconclusive means small, poorly fitted or top-dose-only effect, or another doubt; inactive means no such curve, though single readings can be large; an effect the other way counts as inactive or inconclusive.

CCCCN(C(C)=O)c1c(CC)nc2ccc(C(=O)Nc3cccc(OCC(=O)N(C)C)c3)cn12	none (no result: HCV inhibitor, Shiga toxin inh, Pf growth 48h, CHX counter, Pf growth 96h)
COc1ccccc1/C=N/Nc1nncc2ccccc12	Shiga toxin inh active, CHX counter 46
Cc1cc(=O)oc2cc(Nc3ccccc3)ccc12	Shiga toxin inh 55, CHX counter 60
CC(=O)Nc1cc(O)cc(O)c1	none
Cc1cc([N+](=O)[O-])cc(/C=N\NC(=O)C2COc3ccccc3O2)c1O (configuration not stated)	Pf growth 48h inconclusive, Pf growth 96h inconclusive
CCOC(=O)C(C#N)c1ccccn1 (configuration not stated)	CHX counter 29
Cc1cc(Br)ccc1NC(=O)CNC(=O)CSc1ncccn1	Pf growth 96h inconclusive (no result: Shiga toxin inh, CHX counter)
Nc1nc2ccc(NC(=O)c3ccco3)cc2s1	Shiga toxin inh 107, CHX counter 51
CC1=NN(C(N)=S)C(=O)C1N=Nc1cccc(Cl)c1C (configuration not stated)	Shiga toxin inh 37, Pf growth 48h inconclusive, CHX counter 26, Pf growth 96h inconclusive
Cc1ccc(-c2noc(COc3ccc4c(c3)OCO4)n2)cc1	none
O=C(O)CCC/C=C\C[C@@H]1[C@@H](/C=C/[C@@H](O)COc2cccc(C(F)(F)F)c2)[C@H](O)C[C@@H]1O	Pf growth 96h 0.95µM (no result: AMA1 RON2 block, HCV inhibitor, Shiga toxin inh, CHX counter)
COc1ccc(N(CC(=O)Nc2cccc(SC)c2)S(C)(=O)=O)cc1	Shiga toxin inh 49, CHX counter 23, Pf growth 96h inconclusive
Cc1c(C(=O)/C=C/c2cccs2)oc2ccc(F)cc12	Shiga toxin inh 73, CHX counter 36 (no result: Pf growth 48h)
Nc1ccc([As](=O)(O)O)cc1	Pf growth 48h 15.1µM, Pf growth 96h 8.28µM
CC(C)CCN1CCN(Cc2ccsc2)CC1CCO (configuration not stated)	Pf growth 96h 13µM
COC(=O)c1cc(=O)n(CCc2ccc(OC)cc2)c(=Nc2ccc(F)c(Cl)c2)s1	HCV inhibitor inconclusive (no result: Pf growth 48h)
CCS(=O)(=O)Nc1cc(-c2nc3cccnc3s2)ccc1C	HCV inhibitor inconclusive, Shiga toxin inh 87, CHX counter 66
COC(=O)[C@@]12C[C@@H](CC(=O)N3CCCC3)C(=O)N(Cc3ccco3)C1=CCC(C)(C)C2	none (no result: HCV inhibitor, Shiga toxin inh, Pf growth 48h, CHX counter, Pf growth 96h)
COc1ccccc1NCC(=O)N/N=C/c1c(O)ccc2ccccc12	HCV inhibitor 2.8µM, Pf growth 48h inconclusive
O=S1(=O)CC(N2CC=CC2)CN1Cc1ccc(F)cc1 (configuration not stated)	none (no result: HCV inhibitor, Shiga toxin inh, Pf growth 48h, CHX counter, Pf growth 96h)
O=C(CSc1n[nH]c(-c2ccccn2)n1)Nc1ccc(Cl)cc1	HCV inhibitor 5.01µM, Pf growth 48h inconclusive
COc1cc2[nH]c(=O)n3nc(-c4ccccc4)nc3c2cc1OC	Pf growth 48h inconclusive
COc1cccc(C2=Nn3c(nnc3-c3ccc(OC)cc3OC)SC2)c1	none (no result: AMA1 RON2 block, HCV inhibitor, Pf growth 48h, Pf growth 96h)
C/C(=N\NC(=O)c1ccc([N+](=O)[O-])c(C)c1)c1ccccc1Cl	Shiga toxin inh 57.5, CHX counter 28.1
O=c1[nH]c2ccccc2cc1CN(Cc1ccco1)S(=O)(=O)c1ccccc1	none
COC(=O)Cn1ncc(N(C)Cc2ccccc2)c(Cl)c1=O	Shiga toxin inh 72, CHX counter 41
CCOC(=O)C1=C(C)Nc2ccc(C)cc2S1	none
CCOCCCNC(=O)Cn1cc2c(n1)CCCC2	none
CCC(=O)/C=C1/Sc2ccc(OC)cc2N1CC	HCV inhibitor inconclusive, Pf growth 48h inconclusive
CCC1=Nc2cc(C(=O)NCCCN3CCOCC3)ccc2Sc2ccccc21	HCV inhibitor inconclusive, Pf growth 48h inconclusive, Pf growth 96h inconclusive
